Screens (PubChem BioAssay)
Most compounds without a hit are left out; they make up all but 19% or so of the library.
DT40 TDP1 no CPT – qHTS for Inhibitors of human tyrosyl-DNA phosphodiesterase 1 (TDP1): qHTS in cells in absence of CPT. DT40 Tdp1-/- hTDP1 cells, no CPT, ATP luminescence, 48 h. Potency, µM (titrated, usually from 46.2 µM), for inactives: at the highest dose activity change, negative = growth inhibition, usual class: inhibitors. 15% of 420,000 active. AID 686978, 2013; further: potency means the concentration at half of the fitted maximal effect; nearly all actives have a fitted effect of over 55% in size
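No-CPT arm: Tdp1-/-;hTDP1 DT40 cells (400/well) plus compounds, incubated ≥48 hr at 37 °C. Readout CellTiter-Glo luminescence.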
TDP1 cell CPT – qHTS for Inhibitors of human tyrosyl-DNA phosphodiesterase 1 (TDP1): qHTS in cells in presence of CPT; 12% of 420,000 active; chicken DT40 Tdp1-/-;hTDP1 cells + 20 nM CPT, ATP luminescence, 48 h; Potency, µM (series often up to 46.2 µM), inactives show at the highest dose activity change, negative = growth inhibition, usual class: inhibitors; AID 686979, 2013; further: potency means the concentration at half of the fitted maximal effect; nearly all actives have a fitted effect of over 55% in size
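Cell growth measured by CellTiter-Glo luminescence after a minimum 48 h, 37 C compound exposure with 20 nM CPT in Tdp1-knockout DT40 cells stably expressing hTDP1, seeded 400/well; qHTS titration format.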
HT1080 IDH1KD tx – qHTS for induction of synthetic lethality in tumor cells producing 2HG: qHTS for the HT-1080-IDH1KD cell line | HT-1080 IDH1 knockdown viability, ATP luminescence, 48 h | Potency, µM (top dose mostly 46.1 µM), for inactives: at the highest dose activity, negative = toxicity, usual class: cytotoxic | 2% of 360,000 active | AID 686971, 2013;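 further: potency means the concentration at half of the fitted maximal effect; 0% = DMSO wells and -100% = cell-free medium wells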
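In this qHTS, HT-1080 cells depleted of IDH1 are exposed for 48 h at 37 °C to compound titrations. Toxicity is scored from CellTiter-Glo luminescence, with DMSO as full viability and medium alone as none.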
IL-1B inflam inh – qHTS for Inhibitors of Inflammasome Signaling: IL-1-beta AlphaLISA Primary Screen; 4.7% of 360,000 active; THP-1 LPS/ATP IL-1B secretion, AlphaLISA, 16 h; stronger effect = lower value; AID 743279, 2014; activity change, % at 57.5 µM; in the data active means activity change below about -50%; inconclusive means mostly about -30% to -49%
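Secreted IL-1B measured by AlphaLISA bead assay after 16 h compound exposure of THP-1 cells; compounds (final up to 57.5 uM) added 1 h before LPS (250 ng/mL) and ATP (1.25 mM) stimulation; lower signal means less secretion.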
HT1080NT lethal – qHTS for induction of synthetic lethality in tumor cells producing 2HG: qHTS for the HT-1080-NT fibrosarcoma cell line; HT-1080-NT fibrosarcoma viability, CellTiter-Glo ATP luminescence, 48 h; Potency, µM (top dose mostly 46.1 µM), without a hit: top-dose activity, negative = less viability, usual class: cytotoxic; 1.6% of 360,000 active; AID 686970, 2013;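 further: NT is the 2HG producing partner of a matched IDH1 knockdown line; potency means the concentration at half of the fitted maximal effect; 0% = DMSO-treated cells and -100% = media-only wells without cells; nearly all actives have a fitted effect of over 55% in size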
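Compounds were tested in concentration-response format on HT-1080-NT cells for 48 hours at 37 degrees C. Cell viability came from CellTiter-Glo luminescence; curves were classified by r2, response magnitude and activity.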
* marks the source's active call; other numbers are inactive results; ? = inconclusive; / = no result shown; [ ] = another dose, or the depositor's remark. Unless noted, the call rests on the fitted dose curve; in most records, active means well fitted curve in the direction sought with a large enough effect; inconclusive means small, poorly fitted or top-dose-only effect, or another doubt; inactive means no such curve, though single readings can be large; an effect the other way counts as inactive or inconclusive. Unless noted, on the % scale 0 is the no-effect control and ±100 the full control effect.

SMILES	DT40 TDP1 no CPT	TDP1 cell CPT	HT1080 IDH1KD tx	IL-1B inflam inh	HT1080NT lethal
C[C@H](CO)N1C[C@H](C)[C@H](CN(C)C(=O)Nc2ccc3c(c2)OCCO3)OCc2cnnn2CCCC1=O	-6%	10%	-2%	-3	17%
O=C(CSc1nncs1)NCc1ccc2c(c1)OCO2	-19%	4%	5%	0	3%
Cc1ccccc1S(=O)(=O)Cc1ccc(C(=O)NC2CCCCC2)o1	?	21µM*	6%	?	9%
COC(=O)c1cc(C(=O)OCC(=O)c2ccc3c(c2)NC(=O)CO3)cc([N+](=O)[O-])c1	-1%	-1%	9%	9	1%
COc1ccc2c(Sc3ccccc3)c(C(=O)NCCCN3CCCCC3)[nH]c2c1	18µM*	?	/	/	/
COc1ccccc1CN(Cc1nc2ccccc2c(=O)[nH]1)S(=O)(=O)c1ccc2ccccc2c1	5.6µM*	3.7µM*	6.3µM*	-26	?
CCOc1ccc(NS(=O)(=O)c2cc(NC(=O)CCC(=O)c3cccs3)ccc2Cl)cc1	?	29µM*	?	-26	-25%
CCCCOC(=O)c1[nH]c2c(c1C)C(=O)CC(c1cc(OC)c(OC)c(OC)c1)C2 (configuration not stated)	5.2µM*	6.5µM*	-20%	4	-3%
Cc1cc(C)nc(-n2nc(C)cc2NC(=O)c2cccc(S(=O)(=O)N3CCOCC3)c2)n1	21µM*	?	12%	-8	11%
O=C(CSc1nc(C2CC2)nc2ccccc12)N1CCCCC1	?	?	-18%	-95*	-15%
CCNc1oc(-c2cccc3ccccc23)nc1C#N	0%	-8%	?	-15	?
COc1ccc(C)cc1S(=O)(=O)N1CCCC(N2CCN(c3ccccc3)CC2)C1 (configuration not stated)	21µM*	?	-15%	40	-12%
CCOc1ccccc1CNC(=O)CCc1cn(Cc2ccc(Cl)cc2)c2ccccc12	16µM*	18µM*	/	/	/
CCOC(=O)c1[nH]c2ccccc2c1NC(=S)Nc1cccc(C)c1	-16%	-17%	-1%	-16	-1%
O=C(/C=C/c1ccccc1[N+](=O)[O-])Nc1cccnc1	?	-1%	-3%	33	-4%
C/C(=N\NC(=O)c1ccc(O)cc1)c1ccc(N2CCOCC2)cc1	-1%	1%	-11%	8	1%
CCC(C)c1ccc(NC(=O)C2=CC=CN3CCS(=O)(=O)N=C23)cc1 (configuration not stated)	-19%	?	-2%	14	-2%
NC(=O)CSc1nnc(-c2cccc(S(=O)(=O)N3CCOCC3)c2)n1C1CCCCCC1	7.3µM*	5.8µM*	-3%	0	-4%
Cc1noc(/C=C/c2ccco2)c1S(=O)(=O)N1CCC(C(=O)Nc2ccc(F)c(Cl)c2)CC1	4.6µM*	5.2µM*	/	/	/
COc1ccc(Cl)cc1NC(=O)CSc1nc(-c2ccccc2)c2ccccc2n1	21µM*	7.3µM*	/	/	/
O=C(C1CCC1)N1CCc2cc(S(=O)(=O)Nc3ccc4c(c3)OCCO4)ccc21	7.3µM*	12µM*	?	?	-9%
CCOC(=O)c1sc(NC(=O)Nc2ccccc2Cl)cc1C	15µM*	23µM*	-6%	-16	-11%
C=CCN(c1ccccc1Cl)S(=O)(=O)c1cccc(C(=O)NCCc2ccc(OC)cc2)c1	21µM*	?	-15%	0	-1%
COc1ccc(-c2cc(Cl)cc3c(=O)c4ccccc4n(C)c23)cc1F	21µM*	18µM*	16%	-12	6%
Cc1ccc(N(CC(C)C)S(=O)(=O)c2nnc(NC(=O)c3ccco3)s2)cc1	18µM*	?	/	/	/
SMILES	DT40 TDP1 no CPT	TDP1 cell CPT	HT1080 IDH1KD tx	IL-1B inflam inh	HT1080NT lethal
CCc1nc2ccc(C(=O)NCCCn3ccnc3)cn2c1N(CC)CCOC	9%	-3%	12%	22	22%
Cc1ccc(C(=O)NC(C)c2nnc(SCC(=O)NC3CCCC3)n2C)cc1 (configuration not stated)	21%	-2%	4%	-3	1%
Cc1ccc(C2C=C(c3ccccc3)Nc3nc(NS(C)(=O)=O)nn32)cc1 (configuration not stated)	-2%	3%	/	/	/
OCC(Cc1ccccc1)NCc1ccccc1C(F)(F)F (configuration not stated)	-20%	-14%	-3%	-12	0%
Cc1ccc2nc(-c3ccsc3)c(Nc3ccc(C(C)C)cc3)n2c1	-9%	-19%	/	/	/
COc1ccc(NC(=O)CCN2C(=O)C3C4CCC(C4)C3C2=O)cc1 (configuration not stated)	15%	24%	?	11	-19%
COc1ccc(C(=O)NC(=S)N2CCN(C)CC2)cc1Br	-29%	0%	7%	7	11%
O=C(NCCc1csc(-c2cccnc2)n1)c1cccs1	21µM*	?	9%	-15	8%
O=C(Cn1ncc2c([nH]c3ccccc32)c1=O)N1CCN(c2ccc(F)cc2)CC1	21%	-15%	?	-7	9%
Cc1sc2c3ccsc3ccc2[n+]1C	16µM*	13µM*	-21%	-100*	-6%
COc1cc(C=C2C(=O)C=CC2=O)ccc1O	0.26µM*	0.16µM*	23µM*	-113*	15µM*
CC1=Nc2cc(C(=O)NCCCN3CCOCC3)ccc2Sc2c(C)ccc(C)c21	?	?	21µM*	-73*	16µM*
O=C(CC1CC2CCC1C2)N1CCN(S(=O)(=O)c2ccccc2F)CC1 (configuration not stated)	?	?	21%	6	16%
CCN(CC)Cc1c(O)c(Cl)cc2c3c(c(=O)oc12)CCCC3	?	?	9%	12	19%
CCOc1ccccc1N1CCN(C(=O)CCCN2C(=O)c3cccc4cccc(c34)C2=O)CC1	21µM*	21µM*	22%	-16	12%
O=C(NCc1cccs1)C1CC(=O)N(c2ccc(Cl)cc2)C1 (configuration not stated)	2%	9%	-10%	15	-17%
